Assay [1] concerns the target Retinoic acid receptor RXR-alpha (Homo sapiens) (UniProt P19793). The assay can be described thus: OT_NURR1_NURR1RXRa_1440: Odyssey Thera (OT) 24-hour HEK293T Protein Complementation Assay for Nurr1/retinoid X receptor (RXR) (AID 2283386; active = hit-call score of the fitted dose curve at least 0.9, where 1 is the maximum). In a few lines:
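Steps: fragment-tagged Nurr1 and RXRα expressed in HEK293T; compounds added; after 24 h, complemented reporter quantified by fluorescence intensity; signal increase over DMSO fitted as the single endpoint.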

Assay [2] has as its target Peroxisome proliferator-activated receptor gamma (Homo sapiens) (UniProt P37231). The assay can be described thus: OT_PPARg_PPARgSRC1_0480: Odyssey Thera (OT) 8-hour Protein-Complementation Assay for Peroxisome Proliferator-activated Receptor Gamma / SRC-1 Co-activator (AID 2283387; active = hit-call score of the fitted dose curve at least 0.9, where 1 is the maximum;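 note: nuclear to cytoplasmic split Venus YFP fluorescence ratio reporting PPARg SRC-1 interaction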). In a few lines:
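Protein-fragment complementation in HEK293T: Venus YFP halves (residues 1-158, 159-239, mutated to IFP1/IFP2) fused to PPARg/SRC-1. 8 h exposure; N/C ratio at 488 nm; DMSO negative control.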

Assay [3] has the same target. The assay can be described thus: OT_PPARg_PPARgSRC1_1440: Odyssey Thera (OT) 24-hour Protein-Complementation Assay for Peroxisome Proliferator-activated Receptor Gamma/ SRC-1 Co-activator (AID 2283388; active = hit-call score of the fitted dose curve at least 0.9, where 1 is the maximum;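 note: nuclear to cytoplasmic ratio of reconstituted Venus YFP fluorescence in fixed imaged cells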). The gist of the method:
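Readout is the 488 nm N/C fluorescence ratio from fixed, Draq5-stained HEK293T cells after 24 h compound exposure. Cells carried transiently transfected PPARg and SRC-1 fused to Venus fragments, transfected 48 h before treatment.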

A short description of assay [4]: CEETOX_H295R_11DCORT: CeeTox H295R High-throughput Steroidogenesis Assay for 11-Deoxycortisol (11DCORT) (AID 2283432). The conditions noted are these: actives raise or lower the signal. The gist of the method:
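Adrenal carcinoma line H295R, run per OECD 456 with minor changes, was forskolin-stimulated (10 uM, 48 h) before a 48 h chemical exposure at 0.1% DMSO. Secreted 11-deoxycortisol was quantified by HPLC-MS/MS.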

A short description of assay [5]: CEETOX_H295R_OHPREG: CeeTox H295R High-throughput Steroidogenesis Assay for OH-Pregnenolone (OHPREG) (AID 2283434). The settings on record: actives raise or lower the signal. In a few lines:
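Secreted 17alpha-hydroxypregnenolone measured by HPLC-MS/MS after liquid-liquid extraction. Human adrenal H295R cells received 48 h forskolin (10 uM) stimulation before 48 h chemical exposure at 0.1% final DMSO; MTT viability in same wells; bidirectional fit against DMSO.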

Assay [6] can be described thus: CEETOX_H295R_CORTIC: CeeTox H295R High-throughput Steroidogenesis Assay for Corticosterone (CORTIC) (AID 2283437). The conditions noted are these: actives raise or lower the signal. The gist of the method: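 Medium corticosterone was quantified by tandem mass spectrometry following 48 hours of chemical exposure (0.1% DMSO) in human H295R cells previously stimulated 48 hours with 10 uM forskolin. Viability checked by MTT; chemicals diluted and retested when viability fell below 70%.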

Assay [7] can be described thus: CEETOX_H295R_CORTISOL: CeeTox H295R High-throughput Steroidogenesis Assay for Cortisol (AID 2283438). The settings on record: actives raise or lower the signal. The gist of the method: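 Cortisol synthesis by H295R cells is measured 48 h after chemical dosing, following a 48 h stimulation with 10 uM forskolin. Hormone is extracted and quantified by HPLC-MS/MS, and activity is fitted bidirectionally against the DMSO control.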

Assay [8] can be described thus: CEETOX_H295R_DOC: CeeTox H295R High-throughput Steroidogenesis Assay for DOC (AID 2283439). The settings on record: actives raise or lower the signal. The gist of the method: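 Steps: seed H295R, adhere overnight; 10 uM forskolin 48 h; replace with chemical medium (0.1% DMSO) 48 h; collect medium, MTBE extraction, HPLC-MS/MS for DOC. Viability then checked by MTT; cytotoxic chemicals diluted until viability ≥70%.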

Assay [9] in a line: CEETOX_H295R_ESTRADIOL: CeeTox H295R High-throughput Steroidogenesis Assay for Estradiol (AID 2283440).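 Note: estradiol secreted into medium quantified by LC-MS/MS after dansyl derivatisation.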 The settings on record: actives raise or lower the signal. In a few lines:
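Estradiol in spent medium measured by LC-MS/MS after dansyl chloride derivatisation. Forskolin-primed (10 uM, 48 h) human adrenal H295R cells received test chemical 48 h at 0.1% DMSO; concentrations lowered until MTT viability >/=70%.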

The nature of assay [10]: CEETOX_H295R_ESTRONE: CeeTox H295R High-throughput Steroidogenesis Assay for Estrone (AID 2283441). The settings on record: actives raise or lower the signal. In a few lines:
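Estrone secreted into medium quantified by LC-MS/MS after dansyl chloride derivatization, following 48 h chemical exposure (0.1% DMSO final) of forskolin-prestimulated (10 uM, 48 h) H295R cells; gain or loss fitted against DMSO; MTT viability in same wells.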

A short description of assay [11]: CEETOX_H295R_PROG: CeeTox H295R High-throughput Steroidogenesis Assay for Progesterone (PROG) (AID 2283442).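 For AC50: human H295R adrenal cells primed with 10 µM forskolin before dosing.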 The conditions noted are these: actives raise or lower the signal. The gist of the method: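 Progesterone secreted by human H295R cells was measured by LC-MS/MS following 48 h chemical exposure at 0.1% DMSO, preceded by 48 h forskolin (10 uM) stimulation. Same-well MTT viability; cytotoxic concentrations diluted 10- or 100-fold and retested.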

Read-out in assay [12]: Tumor necrosis factor receptor superfamily member 6 (Homo sapiens) (UniProt P25445)
The assay can be described thus: LTEA_HepaRG_FAS: Life Technologies and Expression Analysis (LTEA) Assay for Fas cell surface death receptor (FAS) using HepaRG (AID 2283447). The conditions noted are these: mRNA level, 48 h; actives raise or lower the signal. In a few lines:
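FAS transcript level was measured by TaqMan qRT-PCR against three housekeeping genes after 48 h chemical exposure. Cells were HepaRG, 0.5% DMSO vehicle, with a top concentration of 100 uM and half-log dilutions over eight points, in duplicate.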

Read-out in assay [13]: Fatty acid synthase (Homo sapiens) (UniProt P49327)
The assay can be described thus: LTEA_HepaRG_FASN: Life Technologies and Expression Analysis (LTEA) Assay for Fatty Acid Synthase (FASN) using HepaRG (AID 2283448).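 For AC50: differentiated human HepaRG liver cells in serum-free induction medium.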 The settings on record: mRNA level, 48 h; actives raise or lower the signal. The gist of the method:
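Cells were plated, cultured 48 h, switched to serum-free induction medium, then dosed in duplicate (max 100 uM, half-log dilutions, 0.5% DMSO) for 48 h. RNA was then isolated and FASN quantified by qRT-PCR.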

Read-out in assay [14]: Cyclin D2 (CCND2), CCND2 (gene 894)
Description: LTEA_HepaRG_CCND2: Life Technologies and Expression Analysis (LTEA) Assay for Cyclin D2 (CCND2) using HepaRG (AID 2283449). The settings on record: mRNA level, 48 h; actives raise or lower the signal. In a few lines: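 CCND2 transcript levels, quantified by qRT-PCR and normalised to three housekeeping genes, were fitted bidirectionally against 0.5% DMSO. HepaRG cultures were dosed 48 h in duplicate with an 8-point half-log series up to 100 uM.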

Read-out in assay [15]: Cyclin D1 (CCND1), CCND1 (gene 595)
The assay can be described thus: LTEA_HepaRG_CCND1: Life Technologies and Expression Analysis (LTEA) Assay for Cyclin D1 (CCND1) using HepaRG (AID 2283451).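 For AC50: differentiated human HepaRG liver cells in serum-free induction medium; TaqMan qRT-PCR transcript level normalised to ACTB GAPDH and POLR2A housekeeping genes.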 The settings on record: mRNA level, 48 h; actives raise or lower the signal. The gist of the method:
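Expression of CCND1 was quantified by qRT-PCR on Fluidigm arrays using ACTB, GAPDH and POLR2A as reference genes. HepaRG cultures, plated 48 h beforehand, were dosed for 48 h at up to 100 uM (half-log, 8 points) in 0.5% DMSO.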

Read-out in assay [16]: catalase (CAT), CAT (gene 847)
The assay can be described thus: LTEA_HepaRG_CAT: Life Technologies and Expression Analysis (LTEA) Assay for catalase (CAT) using HepaRG (AID 2283452).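 For AC50: TaqMan qRT-PCR signal normalized to ACTB GAPDH and POLR2A housekeeping genes.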 The conditions noted are these: mRNA level, 48 h; actives raise or lower the signal. The gist of the method: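 Expression of CAT was quantified by TaqMan qRT-PCR with ACTB/GAPDH/POLR2A normalization after 48 h chemical exposure of HepaRG. Eight-point half-log series, top 100 uM, in 0.5% DMSO; gain or loss fitted against vehicle.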

Read-out in assay [17]: flavin-containing dimethylaniline monooxygenases 3 (FMO3), FMO3 (gene 2328)
The assay can be described thus: LTEA_HepaRG_FMO3: Life Technologies and Expression Analysis (LTEA) Assay for flavin-containing dimethylaniline monooxygenases 3 (FMO3) using HepaRG (AID 2283453).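 For AC50: differentiated human HepaRG liver cells in serum-free induction medium; FMO3 transcript by TaqMan qRT-PCR normalized to ACTB GAPDH and POLR2A.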 The settings on record: mRNA level, 48 h; actives raise or lower the signal. In a few lines:
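FMO3 transcript quantified by TaqMan qRT-PCR against three housekeeping genes after 48 h chemical exposure of HepaRG cells. Eight-point half-log series, top 100 uM, 0.5% DMSO vehicle; phenobarbital 1mM induction control; up- or down-regulation fitted.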

Read-out in assay [18]: Cytochrome P450 (CYP1A1), CYP1A1 (gene 1543)
The assay can be described thus: LTEA_HepaRG_CYP1A1: Life Technologies and Expression Analysis (LTEA) Assay for Cytochrome P450 (CYP1A1) using HepaRG (AID 2283454). The conditions noted are these: mRNA level, 48 h; actives raise or lower the signal. The gist of the method: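 CYP1A1 transcript levels measured by Fluidigm qRT-PCR against three housekeeping genes, 48 h after chemical dosing of human HepaRG cells (highest concentration 100 uM, half-log steps, 0.5% DMSO vehicle). Gain or loss of signal fitted relative to DMSO.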

Read-out in assay [19]: Cyclin Dependent Kinase Inhibitor 1A (CDKN1A), CDKN1A (gene 1026)
Description: LTEA_HepaRG_CDKN1A: Life Technologies and Expression Analysis (LTEA) Assay for Cyclin Dependent Kinase Inhibitor 1A (CDKN1A) using HepaRG (AID 2283450). The settings on record: mRNA level, 48 h; actives raise or lower the signal. In a few lines: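 Expression quantified by Fluidigm qRT-PCR with ACTB, GAPDH and POLR2A normalization, fitted bidirectionally against 0.5% DMSO. Cells: HepaRG, plated 48 h then treated 48 h in serum-free induction medium, top concentration 100 uM with half-log dilutions.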

The structures appear in SMILES notation. Inconclusive results are not listed. Some compounds were tested as several samples or in several runs, with calls that do not always agree. Active and inactive are the calls of the source. Rule for the calls, unless noted: active = hit-call score of the fitted dose curve at least 0.9, where 1 is the maximum; inactive = score below 0.9.

For orientation: AC50 means the concentration giving half of the maximal activity seen.

Sequence of Peroxisome proliferator-activated receptor gamma (Homo sapiens) (P37231 whole entry, looked up, the tested form may be a part): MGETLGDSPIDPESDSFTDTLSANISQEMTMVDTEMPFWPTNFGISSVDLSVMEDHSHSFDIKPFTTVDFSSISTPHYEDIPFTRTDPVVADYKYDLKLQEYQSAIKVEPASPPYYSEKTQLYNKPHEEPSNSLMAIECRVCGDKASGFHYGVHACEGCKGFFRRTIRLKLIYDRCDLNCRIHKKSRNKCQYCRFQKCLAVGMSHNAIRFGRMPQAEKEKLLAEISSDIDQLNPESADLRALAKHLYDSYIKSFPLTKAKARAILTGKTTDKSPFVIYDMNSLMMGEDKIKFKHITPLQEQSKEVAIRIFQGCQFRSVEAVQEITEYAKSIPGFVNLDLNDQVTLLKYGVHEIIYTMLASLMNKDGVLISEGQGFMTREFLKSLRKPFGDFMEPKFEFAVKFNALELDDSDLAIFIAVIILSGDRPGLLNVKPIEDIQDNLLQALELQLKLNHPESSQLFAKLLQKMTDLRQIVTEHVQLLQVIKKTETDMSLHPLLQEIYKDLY
Sequence of Fatty acid synthase (Homo sapiens) (P49327 whole entry, looked up): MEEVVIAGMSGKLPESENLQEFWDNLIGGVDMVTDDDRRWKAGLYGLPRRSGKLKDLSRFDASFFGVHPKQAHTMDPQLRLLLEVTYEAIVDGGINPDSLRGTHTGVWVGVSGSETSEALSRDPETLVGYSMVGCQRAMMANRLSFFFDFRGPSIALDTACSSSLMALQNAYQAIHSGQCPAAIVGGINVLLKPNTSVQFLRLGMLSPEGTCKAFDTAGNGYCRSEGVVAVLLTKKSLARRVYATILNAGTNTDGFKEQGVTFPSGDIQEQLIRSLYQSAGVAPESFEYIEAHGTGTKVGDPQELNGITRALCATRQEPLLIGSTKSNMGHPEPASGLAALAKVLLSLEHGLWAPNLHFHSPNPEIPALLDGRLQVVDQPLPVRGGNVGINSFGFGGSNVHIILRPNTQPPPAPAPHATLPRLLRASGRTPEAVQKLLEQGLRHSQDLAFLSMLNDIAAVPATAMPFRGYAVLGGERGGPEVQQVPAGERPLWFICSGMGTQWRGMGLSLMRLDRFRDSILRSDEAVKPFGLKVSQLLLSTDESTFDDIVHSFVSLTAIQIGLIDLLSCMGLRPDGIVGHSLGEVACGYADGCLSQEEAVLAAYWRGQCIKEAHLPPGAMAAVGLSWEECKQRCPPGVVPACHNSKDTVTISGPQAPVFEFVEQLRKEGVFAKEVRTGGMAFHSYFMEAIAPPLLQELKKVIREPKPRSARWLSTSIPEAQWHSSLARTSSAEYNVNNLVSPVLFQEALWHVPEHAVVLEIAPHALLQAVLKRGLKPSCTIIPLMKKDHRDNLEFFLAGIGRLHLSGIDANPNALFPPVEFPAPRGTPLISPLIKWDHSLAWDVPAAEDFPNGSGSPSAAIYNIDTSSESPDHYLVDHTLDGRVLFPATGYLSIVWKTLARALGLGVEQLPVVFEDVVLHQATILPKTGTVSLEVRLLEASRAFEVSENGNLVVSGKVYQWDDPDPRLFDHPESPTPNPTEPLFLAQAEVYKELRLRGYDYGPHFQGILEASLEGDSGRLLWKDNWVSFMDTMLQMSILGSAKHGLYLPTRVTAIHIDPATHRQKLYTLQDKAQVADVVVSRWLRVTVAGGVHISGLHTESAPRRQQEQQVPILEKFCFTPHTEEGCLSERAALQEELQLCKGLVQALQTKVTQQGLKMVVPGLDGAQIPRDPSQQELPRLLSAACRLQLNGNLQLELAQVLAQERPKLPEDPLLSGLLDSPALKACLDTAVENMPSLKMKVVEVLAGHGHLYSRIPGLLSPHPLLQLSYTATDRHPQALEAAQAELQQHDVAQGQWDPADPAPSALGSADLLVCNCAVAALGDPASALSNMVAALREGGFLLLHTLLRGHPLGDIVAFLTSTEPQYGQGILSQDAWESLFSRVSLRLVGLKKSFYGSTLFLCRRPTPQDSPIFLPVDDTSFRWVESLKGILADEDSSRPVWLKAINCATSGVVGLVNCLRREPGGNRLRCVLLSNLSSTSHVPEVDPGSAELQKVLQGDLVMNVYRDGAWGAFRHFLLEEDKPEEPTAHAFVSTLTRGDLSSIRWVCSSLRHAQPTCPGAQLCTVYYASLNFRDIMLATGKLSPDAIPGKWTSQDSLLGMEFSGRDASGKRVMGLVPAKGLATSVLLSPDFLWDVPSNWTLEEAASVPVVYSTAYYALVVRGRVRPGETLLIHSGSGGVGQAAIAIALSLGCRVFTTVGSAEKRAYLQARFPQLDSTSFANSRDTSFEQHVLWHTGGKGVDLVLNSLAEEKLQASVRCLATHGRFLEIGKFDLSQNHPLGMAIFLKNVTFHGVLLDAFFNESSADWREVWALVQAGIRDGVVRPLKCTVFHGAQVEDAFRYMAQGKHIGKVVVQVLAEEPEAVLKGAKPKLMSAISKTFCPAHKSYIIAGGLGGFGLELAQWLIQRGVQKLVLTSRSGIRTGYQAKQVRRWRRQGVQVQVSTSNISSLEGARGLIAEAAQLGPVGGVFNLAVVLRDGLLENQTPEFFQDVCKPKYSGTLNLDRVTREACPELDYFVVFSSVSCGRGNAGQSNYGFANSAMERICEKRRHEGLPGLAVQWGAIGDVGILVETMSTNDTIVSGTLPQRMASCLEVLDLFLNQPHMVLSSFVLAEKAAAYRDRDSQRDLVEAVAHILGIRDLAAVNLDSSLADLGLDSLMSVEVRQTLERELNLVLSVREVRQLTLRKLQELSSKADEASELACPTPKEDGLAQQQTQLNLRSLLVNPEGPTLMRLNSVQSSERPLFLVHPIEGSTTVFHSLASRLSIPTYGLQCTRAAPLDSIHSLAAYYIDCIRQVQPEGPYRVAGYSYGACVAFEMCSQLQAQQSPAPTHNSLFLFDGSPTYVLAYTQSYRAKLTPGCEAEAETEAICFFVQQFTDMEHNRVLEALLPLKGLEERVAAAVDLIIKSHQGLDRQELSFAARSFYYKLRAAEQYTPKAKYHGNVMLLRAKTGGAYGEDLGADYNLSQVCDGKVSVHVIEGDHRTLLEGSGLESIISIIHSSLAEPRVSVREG
Sequence of Retinoic acid receptor RXR-alpha (Homo sapiens) (P19793 whole entry, looked up, the tested form may be a part): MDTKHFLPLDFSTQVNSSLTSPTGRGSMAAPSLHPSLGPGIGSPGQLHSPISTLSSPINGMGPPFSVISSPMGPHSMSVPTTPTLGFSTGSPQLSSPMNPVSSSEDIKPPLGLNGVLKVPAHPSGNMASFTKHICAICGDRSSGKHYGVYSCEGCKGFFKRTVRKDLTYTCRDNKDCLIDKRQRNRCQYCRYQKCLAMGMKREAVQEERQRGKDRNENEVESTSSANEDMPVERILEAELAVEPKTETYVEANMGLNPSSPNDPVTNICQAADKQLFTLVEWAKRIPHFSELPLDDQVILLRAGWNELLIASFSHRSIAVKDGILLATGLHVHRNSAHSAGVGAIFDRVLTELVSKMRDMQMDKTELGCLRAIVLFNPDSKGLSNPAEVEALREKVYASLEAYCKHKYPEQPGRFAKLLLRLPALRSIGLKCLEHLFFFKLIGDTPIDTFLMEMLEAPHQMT

For `CCCCCCCCCCCCCCCS(=O)(=O)Oc1ccccc1`, the outcome in assay [1], in assay [2], in [3], in [4], in [6] and in assay [7] was inactive. Moreover, the result in assay [9], in assay [10], in assay [12], in assay [13], in [14] and in assay [15] was inactive. In addition, the compound was classed as inactive in [16] and in [17]. Further, the concentration at half-maximal activity (AC50) was 5.88 µM (active) in assay [5], 3.8 µM (active) in [8], 4.08 µM (active) in [11] and 11.4 µM (active) in assay [18].

For the compound `CC(=O)CC(C)(C)O`, the outcome in [1], in assay [2], in assay [3], in assay [12], in assay [13] and in assay [14] was inactive. Also, the call in assay [15], in assay [16], in assay [17] and in assay [18] was inactive.

For `COCC(C)O` (stereo not drawn), the result in assay [1], in assay [2], in assay [3], in assay [12], in assay [13] and in [14] was inactive. The outcome in [15], in assay [16], in assay [17] and in [18] was inactive.

Consider `CC#C[C@]1(O)CC[C@H]2[C@@H]3CCC4=CC(=O)CCC4=C3[C@@H](c3ccc(N(C)C)cc3)C[C@@]21C`, for which the half-maximal activity concentration (AC50) in assay [1] is 416 nM (active); in assay [11], 3.9 µM (active); in [12] it was 22 µM (active); in [13] it was 4.54 µM (active); in assay [19], 39.2 µM (active); in [15], 86.2 µM (active). The concentration at half-maximal activity (AC50) in assay [17] was 33.4 µM (active); in assay [18] it was 50 µM (active). Further, the compound was called inactive in assay [1], in assay [2], in [3], in [5], in assay [9] and in assay [10]. Besides, in assay [14], the outcome was inactive.

`OCCC(F)(F)C(F)(F)C(F)(F)C(F)(F)C(F)(F)C(F)(F)F`: the compound was called inactive in assay [1], in [2], in assay [3], in assay [12], in [13] and in assay [14]. Moreover, the result in [19], in [15] and in assay [17] was inactive. Besides, the AC50 in assay [18] was 84.4 µM (active).

For the compound `NC(=O)N(O)[C@@H]1C=C[C@H](Oc2cccc(Oc3ccc(F)cc3)c2)C1`, the compound was classed as inactive in assay [1], in assay [2], in assay [3], in assay [4], in assay [5] and in [6]. Moreover, the compound was called inactive in assay [8], in [11] and in assay [14]. The concentration at half-maximal activity (AC50) is 67.2 µM (active) in [12]; 85 µM (active) in [13]; 84.1 µM (active) in assay [15]; 50 µM (active) in assay [16]; 42.7 µM (active) in assay [17]; 27.3 µM (active) in assay [18].

For the compound `CC[C@H](C)[C@@H](C(=O)O)n1sc2ccccc2c1=O`, the outcome in assay [1], in assay [2], in assay [3], in assay [12], in assay [13] and in [14] was inactive. Moreover, the call in assay [19], in assay [15] and in assay [17] was inactive. The half-maximal activity concentration (AC50) in assay [18] was 50 µM (active).

These data come from PubChem BioAssay (EPA / NIEHS).
